Experimental data as given in PubChem BioAssay AID504339 (National Center for Advancing Translational Sciences (NCATS), 2011).
Hit rate of the full screen: of about 390,000 compounds, about 17,000 (4.4%) were called active. Where a call stands in place of a potency, no number is given. Roughly 8% stayed inconclusive and do not appear here. Calls come from the whole dose curve; as a rule, active = well fitted inhibition curve with a large enough effect; inconclusive = small, poorly fitted or top-dose-only effect; inactive = no such curve, though single readings can be large or run the other way. Many of the other results were omitted from the sample, so actives are more common in it than they were.

What follows are compounds tested against Lysine-specific demethylase 4A (Homo sapiens) (UniProt O75164) (assay: qHTS Assay for Inhibitors of JMJD2A-Tudor Domain). Settings: AlphaScreen JMJD2A-Tudor / H3K4me3 peptide binding; series mostly up to 114 µM.
Chain of Lysine-specific demethylase 4A (Homo sapiens) (O75164 whole entry, looked up, the tested form may be a part): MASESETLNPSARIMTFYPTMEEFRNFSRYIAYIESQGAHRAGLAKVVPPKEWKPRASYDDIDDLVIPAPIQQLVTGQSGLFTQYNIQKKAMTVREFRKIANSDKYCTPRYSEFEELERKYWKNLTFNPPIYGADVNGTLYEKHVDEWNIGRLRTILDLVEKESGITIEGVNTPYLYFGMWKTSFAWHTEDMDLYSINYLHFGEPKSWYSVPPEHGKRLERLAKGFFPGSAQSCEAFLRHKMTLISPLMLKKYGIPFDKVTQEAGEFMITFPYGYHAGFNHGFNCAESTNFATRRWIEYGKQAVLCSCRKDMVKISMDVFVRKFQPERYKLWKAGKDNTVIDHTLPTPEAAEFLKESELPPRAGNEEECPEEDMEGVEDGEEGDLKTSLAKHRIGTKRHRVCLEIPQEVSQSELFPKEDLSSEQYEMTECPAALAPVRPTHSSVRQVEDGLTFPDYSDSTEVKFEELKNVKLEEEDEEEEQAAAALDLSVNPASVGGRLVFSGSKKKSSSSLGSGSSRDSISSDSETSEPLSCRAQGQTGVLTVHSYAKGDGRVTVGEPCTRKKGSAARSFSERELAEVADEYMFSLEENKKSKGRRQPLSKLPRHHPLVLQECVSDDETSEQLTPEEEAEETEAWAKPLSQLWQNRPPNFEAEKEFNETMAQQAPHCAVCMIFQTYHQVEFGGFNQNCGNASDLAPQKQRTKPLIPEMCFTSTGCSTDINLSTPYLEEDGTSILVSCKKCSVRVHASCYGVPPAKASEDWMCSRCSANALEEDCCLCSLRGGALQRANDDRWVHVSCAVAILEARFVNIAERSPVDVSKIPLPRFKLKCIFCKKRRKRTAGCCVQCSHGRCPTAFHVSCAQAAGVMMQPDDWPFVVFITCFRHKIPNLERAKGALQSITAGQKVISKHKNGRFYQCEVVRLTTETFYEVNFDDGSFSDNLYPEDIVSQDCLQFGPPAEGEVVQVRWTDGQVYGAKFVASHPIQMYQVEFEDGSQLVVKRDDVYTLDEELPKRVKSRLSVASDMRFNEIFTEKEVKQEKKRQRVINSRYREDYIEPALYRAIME
Note: nearly all actives have a fitted effect of over 50% in size.
Potency is the fitted concentration of half-maximal effect.

Row | Compound | Potency
1 | CCOc1ccc(C2/C(=C(/O)c3ccc4c(c3)CC(C)O4)C(=O)C(=O)N2CCCn2ccnc2)cc1 (stereo not given) | inactive
2 | CC(=O)c1cccc(NC(=O)C2COc3ccccc3O2)c1 (stereo not given) | inactive
3 | O=C(CCc1nc(CN2CCN(S(=O)(=O)c3ccc(F)cc3)CC2)no1)N1CCCCC1 | inactive
4 | O=C1Nc2ccc(Br)cc2/C1=N/N=C/C1=C(N2CCOCC2)C(=C\c2ccccc2)/CC1 | 5.01 µM (active)
5 | COC(=O)c1ccccc1NS(=O)(=O)c1ccc2[nH]c(=O)[nH]c2c1 | inactive
6 | CCCCSc1ncnc2c1sc1nc(N3CCOCC3)c3c(c12)CCCC3 | inactive
7 | CN(C)c1ccc(/C=C/C(=O)c2ccc(C(C)(C)C)cc2)cc1[N+](=O)[O-] | 11.2 µM (active)
8 | O=C(Nc1nnc(S(=O)(=O)N2CCCCCC2)s1)c1cccc(Br)c1 | inactive
9 | COc1ccc(N2CCN(Cc3nc4c(c(=O)[nH]c(=O)n4C)n3Cc3ccc(Cl)cc3)CC2)cc1 | inactive
10 | COc1ccccc1CNCc1cccs1 | inactive
11 | CCOC(=O)N1CCC(NC(=O)c2cnn(-c3cccc(C)c3)c2C2CCN(C(=O)OC(C)(C)C)CC2)CC1 | inactive
12 | CCN(CC)CCCN=Cc1c(O)n(-c2ccc(C)cc2)c(=O)c2ccccc12 | inactive
13 | Cc1cc(OCCCN2CCN(Cc3ccccc3)CC2)ccc1[N+](=O)[O-] | 10 µM (active)
14 | Cc1cc(NC(=O)C(C)SCC(=O)Nc2ccccc2N2CCCCC2)no1 (stereo not given) | inactive
15 | CCc1nnc2c3ccccc3nc(N3CCN(c4ccc(C)cc4C)CC3)n12 | inactive
16 | COc1ccc(-n2c(-c3ccc(OC)c(OC)c3)n[nH]c2=S)cc1 | 1.26 µM (active)
17 | Cc1c(Cl)cccc1NC(=O)Cn1cc(C(=O)c2cccs2)c2ccccc21 | inactive
18 | O=C(CSc1nccn1Cc1ccc(F)cc1)NCc1ccccc1 | inactive
19 | CCc1ccccc1N(C)C(=O)C1CCCN(c2ncnc3onc(-c4ccc(F)cc4)c23)C1 (stereo not given) | inactive
20 | O=C(COc1ccc(Cl)cc1)Nc1ccccc1OCc1cc(=O)n2ccccc2n1 | inactive
21 | COc1ccc(C(=O)CCc2ccccc2O)c(OC)c1 | inactive
22 | COC1=CC(=O)OC(c2ccc(OC)cc2)C1 (stereo not given) | inactive
23 | COc1ccc(CCNC(=O)c2c3c(nc4ccccc24)C(=O)N(C2CCCCC2)C3)cc1OC | inactive
24 | S=c1[nH]nc(-c2ccccc2)n1/N=C/c1c[nH]c2ccccc12 | 89.1 µM (active)
25 | O=C(COc1ccccc1)Nc1ccc(F)cc1 | inactive
26 | Cc1ccc(-c2nn3c(=O)cc(CN4CCN(S(=O)(=O)c5ccc(Cl)cc5)CC4)nc3s2)cc1 | inactive
27 | CCOc1ccc(S(=O)(=O)c2cn(Cc3ccccc3)c3ccc(OCC)cc3c2=O)cc1 | inactive
28 | COC(=O)c1ccc(Oc2nc(Nc3ccc(F)cc3)nc(N3CCCC3)n2)cc1 | inactive
29 | COc1ccc(CCC(=O)NCCc2csc(-c3ccc(Cl)cc3)n2)cc1 | inactive
30 | Cc1ccc(N=Nc2c(C)[nH]n(-c3ccccc3)c2=O)cc1 | 6.31 µM (active)
